Measured values reported in PubChem BioAssay AID1159580 (chemical genetic matrix, 2015).
“And” between values parts separate entries of the source, which are not always exact repeats. Identical values can stand only once. Among all 5,500 compounds or so, about 2,000 (36%) were called active. Not shown: some 18% with an inconclusive outcome. No stated cut-off is given here; in the data, active means normalized growth mostly below about 0.91 (no sharp cut-off); inconclusive means no clear call, values can overlap the other calls; inactive means mostly above about 0.92. This is one part of the list.

Test: chemical genetic growth profiling, strain panel (AID 1159580);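 further: tested at 20 µM; growth read once vehicle control cultures reached saturation at 30 °C; 1 = growth at the plate median or of vehicle wells; lower values mean less growth of the strain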
Conditions: S. cerevisiae deletion strains, growth OD

Measured: normalized growth

CCCCN(CCCC)CCCOC(=O)c1ccc(N)cc1
inactive: locus YAL013W, strain DEP1, active compounds read low 1 | locus YAL021C, strain ccr4, active compounds read low 0.992 | locus YAL026C, strain drs2, active compounds read low 0.991 | locus YAL030W, strain snc1, active compounds read low 0.996 | locus YBL061C, strain skt5, active compounds read low 0.986 | locus YBR009C, strain hhf1, active compounds read low 0.998 | locus YBR021W, strain FUR4, active compounds read low 1.07 | locus YBR023C, strain chs3, active compounds read low 0.99 | locus YBR171W, strain sec66, active compounds read low 0.986 | locus YBR229C, strain ROT2, active compounds read low 0.998 | locus YBR231C, strain swc5, active compounds read low 1 | locus YBR279W, strain paf1, active compounds read low 0.994 | locus YCL011C, strain gbp2, active compounds read low 0.985 | locus YCL016C, strain dcc1, active compounds read low 0.99 | locus YCL029C, strain bik1, active compounds read low 0.982 | locus YCL061C, strain MRC1, active compounds read low 0.987 | locus YCL069W, strain vba3, active compounds read low 0.991 | locus YCR088W, strain abp1, active compounds read low 0.985 | locus YDL005C, strain med2, active compounds read low 0.994 | locus YDL035C, strain GPR1, active compounds read low 0.998 | locus YDL040C, strain nat1, active compounds read low 0.99 | locus YDL074C, strain BRE1, active compounds read low 0.977 | locus YDL101C, strain DUN1, active compounds read low 0.979 | locus YDL134C, strain PPH21, active compounds read low 1 | locus YDL185W, strain tfp1, active compounds read low 0.968 | locus YDL192W, strain arf1, active compounds read low 0.994 | locus YDR001C, strain nth1, active compounds read low 0.992 | locus YDR069C, strain doa4, active compounds read low 0.99 | locus YDR101C, strain arx1, active compounds read low 0.986 | locus YDR137W, strain rgp1, active compounds read low 0.879 | locus YDR150W, strain NUM1, active compounds read low 0.995 | locus YDR159W, strain sac3, active compounds read low 0.989 | locus YDR162C, strain NBP2, active compounds read low 0.984 | locus YDR195W, strain ref2 0.99 | locus YDR297W, strain sur2, active compounds read low 0.993 | locus YDR318W, strain mcm21, active compounds read low 0.992 | locus YDR334W, strain swr1, active compounds read low 0.983 | locus YDR335W, strain msn5, active compounds read low 0.989 | locus YDR388W, active compounds read low 0.989 | locus YDR392W, strain spt3, active compounds read low 0.983 | locus YDR502C, strain sam2, active compounds read low 1.01 | locus YEL003W, strain gim4, active compounds read low 0.986 | locus YEL037C, strain rad23, active compounds read low 0.991 | locus YEL061C, strain CIN8 (second series), active compounds read low 0.981 | locus YEL061C, strain CIN8, active compounds read low 0.998 | locus YER015W, strain faa2, active compounds read low 0.991 | locus YER016W, strain bim1, active compounds read low 0.991 | locus YER110C, active compounds read low 0.989 | locus YER111C, strain swi4, active compounds read low 1 | locus YER155C, strain BEM2 (second series), active compounds read low 0.984 | locus YER155C, strain BEM2, active compounds read low 1 | locus YER167W, strain BCK2, active compounds read low 0.995 | locus YFR010W, strain ubp6, active compounds read low 0.99 | locus YGL078C, strain dbp3, active compounds read low 0.992 | locus YGL086W, strain mad1, active compounds read low 0.994 | locus YGL167C, strain pmr1, active compounds read low 0.991 | locus YGL173C, strain kem1, active compounds read low 0.983 | locus YGL227W, strain vid30, active compounds read low 0.983 | locus YGL240W, strain doc1, active compounds read low 1 | locus YGL248W, strain PDE1, active compounds read low 1 | locus YGL253W, strain hxk2, active compounds read low 0.991 | locus YGR078C, strain PAC10, active compounds read low 0.97 | locus YGR135W, strain pre9, active compounds read low 0.994 | locus YGR229C, strain SMI1, active compounds read low 0.961 | locus YGR252W, strain gcn5, active compounds read low 1.16 | locus YHR013C, strain ard1, active compounds read low 0.961 | locus YHR027C, strain rpn1, active compounds read low 0.991 | locus YHR030C, strain SLT2, active compounds read low 0.965 | locus YHR079C, strain IRE1 (second series), active compounds read low 0.977 | locus YHR079C, strain IRE1, active compounds read low 0.973 | locus YHR094C, strain hxt1, active compounds read low 0.985 | locus YHR129C, strain ARP1, active compounds read low 0.989 | locus YHR142W, strain chs7, active compounds read low 0.992 | locus YHR200W, strain rpn10, active compounds read low 0.996 | locus YIL066C, strain RNR3, active compounds read low 0.991 | locus YIL073C, strain SPO22, active compounds read low 0.937 | locus YIL125W, strain kgd1, active compounds read low 0.987 | locus YIR030C, strain dcg1, active compounds read low 0.997 | locus YJL092W, strain hpr5, active compounds read low 0.986 | locus YJL095W, strain BCK1 (second series), active compounds read low 0.993 | locus YJL095W, strain BCK1, active compounds read low 0.967 and 0.982 | locus YJL115W, strain asf1, active compounds read low 0.993 | locus YJL129C, strain trk1, active compounds read low 1 | locus YJL134W, strain LCB3, active compounds read low 0.993 | locus YJL154C, strain vps35, active compounds read low 0.987 | locus YJL164C, strain tpk1, active compounds read low 0.964 | locus YJL166W, strain qcr8, active compounds read low 0.996 | locus YJL168C, strain set2, active compounds read low 0.988 | locus YJL187C, strain SWE1 (second series), active compounds read low 0.962 | locus YJL187C, strain SWE1, active compounds read low 0.992 | locus YJR043C, strain POL32, active compounds read low 0.993 | locus YJR066W, strain TOR1, active compounds read low 0.95
